From the supplement of paper PMC6555819

Assays:
Assay in all cases: PBM binding z-score (relative to random genomic background probes); higher = stronger binding; sequences stand for … in GC…GCGATTGACAGCGTAGAATGAAGG
[1] = tested on: FXR:RXRa (NR concentration 270 nM, RXRa partner concentration 90 nM)
Summary of the method: (§1)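 Random background probes are the reference for binding z-scores. These scores derive from regression-normalized fluorescence on custom Agilent 4×180K protein-binding microarrays incubated 1 h with ligand-free nuclear receptor dimers. Binding was detected with antibodies against each partner (one per run).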

[2] = tested on: LXRa:RXRa (NR concentration 270 nM, RXRa partner concentration 90 nM)
Summary of the method: as §1

[3] = tested on: LXRa homodimer (NR concentration 270 nM)
Summary of the method: as §1

[4] = tested on: LXRb:RXRa (NR concentration 270 nM, RXRa partner concentration 90 nM)
Summary of the method: as §1

[5] = tested on: LXRb homodimer (NR concentration 270 nM)
Summary of the method: as §1

[6] = tested on: PPARa:RXRa (NR concentration 270 nM, RXRa partner concentration 90 nM)
Summary of the method: as §1

[7] = tested on: PPARg:RXRa (NR concentration 180 nM, RXRa partner concentration 90 nM)
Summary of the method: as §1

[8] = tested on: PPARg:RXRa 270nM:90nM, anti-RXR (NR concentration 270 nM, RXRa partner concentration 90 nM)
Summary of the method: as §1

[9] = tested on: PPARg:RXRa 30nM:10nM, anti-RXR (NR concentration 30 nM, RXRa partner concentration 10 nM)
Summary of the method: as §1

[10] = tested on: PPARg:RXRa 90nM:30nM, anti-RXR (NR concentration 90 nM, RXRa partner concentration 30 nM)
Summary of the method: as §1

[11] = tested on: PPARg:RXRa DBDmut IVT, anti-RXR (DBD mutation: RXRa K156A/R161A, NR concentration 270 nM, RXRa partner concentration 90 nM)
Summary of the method: as §1

[12] = tested on: PPARg:RXRa IVT, anti-PPARg (NR concentration 270 nM, RXRa partner concentration 90 nM)
Summary of the method: as §1

[13] = tested on: PPARg DBDmut:RXRa IVT, anti-PPARg (DBD mutation: PPARg1 K132A/R137A, NR concentration 270 nM, RXRa partner concentration 90 nM)
Summary of the method: as §1

[14] = tested on: PPARg DBDmut IVT, anti-PPARg (DBD mutation: PPARg1 K132A/R137A, NR concentration 270 nM)
Summary of the method: as §1

[15] = tested on: PPARg homodimer (NR concentration 180 nM)
Summary of the method: as §1

[16] = tested on: PXR:RXRa (NR concentration 270 nM, RXRa partner concentration 90 nM)
Summary of the method: as §1

[17] = tested on: PXR homodimer (NR concentration 270 nM)
Summary of the method: as §1

[18] = tested on: RARa:RXR (NR concentration 270 nM, RXRa partner concentration 90 nM)
Summary of the method: as §1

[19] = tested on: RARa homodimer (NR concentration 270 nM)
Summary of the method: as §1

[20] = tested on: RARb:RXRa (NR concentration 270 nM, RXRa partner concentration 90 nM)
Summary of the method: as §1

Sequence | PBM binding z-score [1] | PBM binding z-score [2] | PBM binding z-score [3] | PBM binding z-score [4] | PBM binding z-score [5] | PBM binding z-score [6] | PBM binding z-score [7] | PBM binding z-score [8] | PBM binding z-score [9] | PBM binding z-score [10] | PBM binding z-score [11] | PBM binding z-score [12] | PBM binding z-score [13] | PBM binding z-score [14] | PBM binding z-score [15] | PBM binding z-score [16] | PBM binding z-score [17] | PBM binding z-score [18] | PBM binding z-score [19] | PBM binding z-score [20]
TCTATTAGTTGAAGGGCAGCCGACGAGTCCGTTT | 0.906 | 0.864 | 0.0935 | 0.623 | 0.323 | 0.856 | -0.213 | 1.78 | 3.64 | 2.81 | 2.37 | 0.427 | 0.454 | 1.07 | 0.963 | 0.654 | 0.958 | 0.447 | 0.781 | 1.37
CGTTCAAGGTCAATGCTAGGTCAGTGAAAGCATT | 7.47 | 5.78 | 2.89 | 4.36 | 1.24 | 5.27 | 4.81 | 5.15 | 1.88 | 3.91 | 4.31 | 4.8 | 0.872 | 0.0991 | 7.93 | 5.3 | 1.78 | 6.62 | 2.61 | 5.22
TTACCAAGGTGAAGGACGTTGATCCCTCTGTAGA | 0.74 | 0.584 | -0.361 | 0.414 | -0.656 | 1.21 | 0.633 | 1.19 | 0.789 | 1.17 | 1.55 | 2.11 | 0.655 | -0.0196 | 0.106 | 0.213 | -0.502 | 0.474 | -0.478 | 1.26
CCTTGCAGGCCAGGGTCACTCAAGCATTTCGCTT | 2.3 | 1.82 | -0.569 | 1.99 | -1.06 | 3.29 | 1.01 | 2.11 | -0.339 | 1.02 | 1.64 | 1.87 | -0.933 | -1.48 | 0.75 | 2.65 | -0.433 | 3.33 | -0.43 | 2.79
ACTTACGGGTCAACGAGGTTAGAGCACGCGTATA | 6.72 | 4.76 | 0.422 | 3.9 | 0.261 | 5.57 | 5.52 | 5.72 | 2.15 | 4.13 | 3.74 | 4.28 | 0.679 | 0.825 | 2.64 | 4.7 | 1.33 | 4.99 | 0.957 | 4.2
ATCGGAAGGTCGTGAGGTGAGTATACAGAAAGGC | 2.73 | 1.85 | 0.212 | 1.69 | 0.0341 | 3.13 | 1.68 | 1.63 | 0.466 | 0.932 | -0.372 | 1.37 | -0.0584 | 0.491 | 1.77 | 1.71 | 0.639 | 2.72 | 1.05 | 2.83
ATATGTAGGTTAGGTGGGGTCATTCAGACTAGGC | 5.01 | 6.16 | 3.73 | 5.37 | 2.74 | 5.23 | 5.59 | 5.49 | 2.48 | 4.67 | 6.72 | 5.87 | 2.01 | 3.16 | 2.99 | 6.47 | 4.9 | 6.09 | 1.79 | 2.98
CGAACTAGGTCAAGGACAGTGCATCTCCGCACGC | 3.37 | 2.49 | 0.582 | 1.38 | -0.386 | 4.35 | 7.23 | 6.31 | 3.38 | 5.86 | 8.15 | 8.09 | 1.65 | 0.963 | 1.3 | 2.24 | 0.348 | 1.94 | -0.145 | 3.97
TCGAGTAGGTTAGGGGCATTGAGAATGGCGTCGA | 0.089 | 0.155 | -0.182 | 0.843 | -0.13 | 1.18 | 0.706 | 1.97 | 1.38 | 1.51 | 1.85 | 1.45 | -1.19 | -0.696 | 1.3 | 0.449 | 0.233 | 0.211 | -0.562 | 1.03
TCATATAGGTAATTGCTAGGTGAAAGTCCGATCT | 0.86 | 0.654 | 0.0873 | 0.781 | 0.17 | 1.41 | 0.771 | 2.36 | 3.67 | 3.02 | 4.13 | 2.91 | 0.632 | 1.27 | 0.408 | 0.515 | 0.224 | 0.757 | 0.784 | 0.345
CGTCCAAGGTCAAAGGTCAGTGTAGAGATGACGG | 8.42 | 7.04 | 3.99 | 6.49 | 1.91 | 7.25 | 10.7 | 9.05 | 7.79 | 9.69 | 4.11 | 5.93 | 0.888 | 1.64 | 5.56 | 7.16 | 1.91 | 8.91 | 3.88 | 5.94
AGAAAGAGGTTAAGATCAGGGAAACAGAATACAT | 2.5 | 2.43 | 0.396 | 2.31 | 0.766 | 3.66 | 2.06 | 1.89 | 1.05 | 1.34 | 1.12 | 1.52 | 1.97 | 0.819 | 1.02 | 1.37 | 0.655 | 1.89 | 0.728 | 2.4
CAGGCTAGGTCAGGGCCAGTATAGGAGGAACGTT | 1.56 | 0.779 | -0.274 | 0.278 | -0.895 | 2.06 | 1.39 | 1.07 | -0.194 | 0.297 | 1.77 | 2.27 | -0.979 | -1.24 | 0.901 | 0.235 | -0.157 | 0.946 | 0.278 | 3.6
TGAATGAGGTTAAAGACCAGGGAACGTGGCGTCG | 2.78 | 2.16 | -0.15 | 1.26 | 0.1 | 3.51 | 3.08 | 4.46 | 2.42 | 4.02 | 1.75 | 2.7 | 1.19 | 0.401 | 0.683 | 1.08 | -0.0383 | 2.17 | 0.0679 | 1.84
